Test results taken from PubChem BioAssay.
Active and inactive are the calls of the source.

Legend:
[1] = small molecules captured by biotinylated probe aFSTL3 – biochemical, small-molecule microarray, fluorescence 635/667, stem cell growth factor project, primary screen (AID 1064); conditions: higher = more signal;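 also: measures binding of the biotinylated anti-FSTL3 antibody to printed compounds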
[2] = binders from COS7 lysate, DM2A8 probe, primary screen, torsin A project, cell lysate, small-molecule microarray, fluorescence 635/667 (AID 1065); conditions: higher = more signal, COS7 lysate expressing mutant human TOR1A
[3] = small molecules captured by biotinylated probe aFGF2 – biochemical, small-molecule microarray, fluorescence 635/667, stem cell growth factor project, primary screen (AID 1067); conditions: higher = more signal;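 also: measures binding of biotinylated aFGF2 protein to printed compounds on slides; z-score merges feature fluorescence and signal-to-noise across triplicate slides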
[4] = small molecules captured by biotinylated probe aFGF10 – biochemical, small-molecule microarray, fluorescence 635/667, stem cell growth factor project, primary screen (AID 1071); conditions: higher = more signal;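 also: score merges 667 nm spot intensity and signal to noise from triplicate slides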
[5] = biological target: Neurogenic locus notch homolog protein 2 (Homo sapiens) (UniProt Q04721); assay: small molecules binding Notch2 protein – biochemical, small-molecule microarray, 635 nm fluorescence, stem cell growth factors, primary screen (AID 1073); conditions: higher = more signal
Chain of Neurogenic locus notch homolog protein 2 (Homo sapiens) (Q04721 whole entry, looked up, canonical isoform): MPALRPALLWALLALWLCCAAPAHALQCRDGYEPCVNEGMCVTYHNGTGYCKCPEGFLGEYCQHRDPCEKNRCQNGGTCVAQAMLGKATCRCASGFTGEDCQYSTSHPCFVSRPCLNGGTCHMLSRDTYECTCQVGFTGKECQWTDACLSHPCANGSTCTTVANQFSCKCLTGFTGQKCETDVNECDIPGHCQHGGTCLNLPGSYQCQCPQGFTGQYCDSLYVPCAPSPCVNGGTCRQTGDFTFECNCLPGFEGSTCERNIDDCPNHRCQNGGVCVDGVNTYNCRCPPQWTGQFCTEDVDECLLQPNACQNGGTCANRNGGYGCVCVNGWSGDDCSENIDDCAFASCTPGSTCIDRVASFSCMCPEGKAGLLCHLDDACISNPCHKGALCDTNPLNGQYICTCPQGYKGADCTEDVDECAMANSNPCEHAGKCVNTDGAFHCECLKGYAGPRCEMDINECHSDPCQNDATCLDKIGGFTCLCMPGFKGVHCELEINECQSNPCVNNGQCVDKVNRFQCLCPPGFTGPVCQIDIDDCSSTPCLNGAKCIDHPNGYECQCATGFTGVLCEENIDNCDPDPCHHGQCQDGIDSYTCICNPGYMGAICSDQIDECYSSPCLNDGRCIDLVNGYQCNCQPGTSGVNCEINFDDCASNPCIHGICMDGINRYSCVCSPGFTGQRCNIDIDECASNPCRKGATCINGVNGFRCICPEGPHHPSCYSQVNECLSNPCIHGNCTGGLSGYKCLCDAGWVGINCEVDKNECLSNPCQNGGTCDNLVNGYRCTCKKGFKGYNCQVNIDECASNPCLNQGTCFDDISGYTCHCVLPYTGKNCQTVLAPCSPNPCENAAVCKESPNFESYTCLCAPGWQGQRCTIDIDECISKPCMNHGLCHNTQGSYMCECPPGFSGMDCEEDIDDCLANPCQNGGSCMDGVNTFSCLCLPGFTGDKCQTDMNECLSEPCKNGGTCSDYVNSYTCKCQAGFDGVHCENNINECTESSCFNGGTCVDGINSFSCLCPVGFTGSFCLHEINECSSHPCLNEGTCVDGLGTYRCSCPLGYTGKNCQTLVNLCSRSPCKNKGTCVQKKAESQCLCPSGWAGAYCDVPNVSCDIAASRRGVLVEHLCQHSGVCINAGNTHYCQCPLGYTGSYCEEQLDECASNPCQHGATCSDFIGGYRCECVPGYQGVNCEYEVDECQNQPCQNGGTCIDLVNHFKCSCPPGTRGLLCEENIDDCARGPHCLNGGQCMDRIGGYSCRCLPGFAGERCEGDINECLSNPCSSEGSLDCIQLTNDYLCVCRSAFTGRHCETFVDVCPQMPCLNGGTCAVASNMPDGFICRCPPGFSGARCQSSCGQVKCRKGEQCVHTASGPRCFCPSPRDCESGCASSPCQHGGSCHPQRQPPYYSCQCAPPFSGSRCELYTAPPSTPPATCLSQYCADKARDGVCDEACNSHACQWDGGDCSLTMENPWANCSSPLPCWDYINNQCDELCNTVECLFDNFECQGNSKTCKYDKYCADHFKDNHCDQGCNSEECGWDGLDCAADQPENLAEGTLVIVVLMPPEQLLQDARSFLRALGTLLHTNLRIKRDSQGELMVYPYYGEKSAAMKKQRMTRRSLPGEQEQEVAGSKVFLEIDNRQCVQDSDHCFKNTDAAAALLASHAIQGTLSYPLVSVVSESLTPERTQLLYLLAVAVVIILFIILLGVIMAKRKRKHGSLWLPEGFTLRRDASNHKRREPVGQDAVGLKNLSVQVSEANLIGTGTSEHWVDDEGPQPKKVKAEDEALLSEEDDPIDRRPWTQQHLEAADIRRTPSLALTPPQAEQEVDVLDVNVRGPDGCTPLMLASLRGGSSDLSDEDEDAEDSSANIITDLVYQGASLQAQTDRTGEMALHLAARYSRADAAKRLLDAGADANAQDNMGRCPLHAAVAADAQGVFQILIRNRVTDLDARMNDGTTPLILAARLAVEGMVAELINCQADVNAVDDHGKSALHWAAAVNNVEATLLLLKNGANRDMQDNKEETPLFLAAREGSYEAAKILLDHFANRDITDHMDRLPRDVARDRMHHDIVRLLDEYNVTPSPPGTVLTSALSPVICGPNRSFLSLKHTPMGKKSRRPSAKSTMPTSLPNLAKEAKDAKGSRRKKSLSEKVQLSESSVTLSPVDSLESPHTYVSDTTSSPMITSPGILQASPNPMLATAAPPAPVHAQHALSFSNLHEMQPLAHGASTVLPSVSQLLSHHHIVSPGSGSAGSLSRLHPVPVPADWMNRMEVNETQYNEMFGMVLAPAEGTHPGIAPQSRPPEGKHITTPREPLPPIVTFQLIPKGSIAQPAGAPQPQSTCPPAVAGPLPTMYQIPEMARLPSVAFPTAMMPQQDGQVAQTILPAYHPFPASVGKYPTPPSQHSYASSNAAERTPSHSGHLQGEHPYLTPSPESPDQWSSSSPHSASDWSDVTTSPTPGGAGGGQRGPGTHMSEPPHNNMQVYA

[6] = biological target: Pro-neuregulin-1, membrane-bound isoform (Homo sapiens) (UniProt Q02297); assay: small molecules binding neuregulin-1 protein – biochemical, small-molecule microarray, fluorescence 635/667, psychiatric disease protein project, primary screen (AID 1075); conditions: NRG1 binding, 635 nm fluorescence, higher = more signal;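 also: score combines 667 nm spot fluorescence with signal to noise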
Chain of Pro-neuregulin-1, membrane-bound isoform (Homo sapiens) (Q02297 whole entry, looked up, the tested form may be a part, canonical isoform): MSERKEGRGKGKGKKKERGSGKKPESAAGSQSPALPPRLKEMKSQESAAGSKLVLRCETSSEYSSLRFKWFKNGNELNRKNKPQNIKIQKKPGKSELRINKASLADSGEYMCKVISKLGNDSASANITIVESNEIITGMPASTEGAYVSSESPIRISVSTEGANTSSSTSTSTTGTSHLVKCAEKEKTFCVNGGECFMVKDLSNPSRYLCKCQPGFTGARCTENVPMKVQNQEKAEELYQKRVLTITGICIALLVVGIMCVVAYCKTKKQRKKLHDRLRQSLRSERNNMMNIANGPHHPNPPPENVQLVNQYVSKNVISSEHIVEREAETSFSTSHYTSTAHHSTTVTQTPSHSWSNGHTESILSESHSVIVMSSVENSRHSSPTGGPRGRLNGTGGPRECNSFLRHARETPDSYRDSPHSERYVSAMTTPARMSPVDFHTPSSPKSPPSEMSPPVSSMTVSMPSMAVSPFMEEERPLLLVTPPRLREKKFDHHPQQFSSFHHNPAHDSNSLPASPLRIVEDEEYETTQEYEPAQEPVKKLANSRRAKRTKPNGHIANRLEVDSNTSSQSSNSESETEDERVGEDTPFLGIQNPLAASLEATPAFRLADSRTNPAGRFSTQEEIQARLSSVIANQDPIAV

[7] = system: Neuregulin-1 EGF-like domain; assay: small molecules binding NRG1 EGF domain – biochemical, small-molecule microarray, 635 nm fluorescence, primary screen (AID 1081); conditions: higher = more signal;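 also: binding of the protein to compounds printed on small-molecule microarray slides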
[8] = FRG1 expression reporter modulators in myotubes – cell-based, C2C12 myotubes, firefly/Renilla luciferase, luminescence, FRG1 inhibition for FSHD, primary screen (AID 1084); conditions: FRG1 promoter luciferase, higher = more signal, called active from +8 up or from −8 down
[9] = small molecules captured by biotinylated probe aFST – biochemical, small-molecule microarray, fluorescence 635/667, stem cell growth factor project, primary screen (AID 1086); conditions: higher = more signal;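 also: score merges 667 nm fluorescence with signal-to-noise of each printed compound spot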
[10] = binders of probe aHhip on microarray, primary screen, stem cell growth factor project, biochemical, small-molecule microarray, fluorescence 635/667 (AID 1087); conditions: higher = more signal;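 also: score merges spot fluorescence at 667nm with spot signal to noise ratio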

Compound	composite z-score [1]	composite z-score [2]	composite z-score [3]	composite z-score [4]	composite z-score [5]	composite z-score [6]	composite z-score [7]	z-score [8]	composite z-score [9]	composite z-score [10]
COC(=O)C(CC#Cc1ccc2c(c1)[C@]1(C(=O)N2)[C@H](c2ccccc2OCCO)N2[C@H](c3ccccc3)[C@H](c3ccccc3)OC(=O)[C@H]2[C@@H]1C(=O)O)C(=O)OC	0.187	0.856	0.0876	0.866	0.275	1.65	1.32	-0.173 (inactive)	0.411	0.426
CN1C(=O)C2C=CC(C(O)C=Cc3ccc([N+](=O)[O-])cc3)N(Nc3ccccc3)C2C1=O (stereo not given)	-0.283	0.617	0.0411	0.497	1.25	1.59	1.35	2.12 (inactive)	0.998	-0.132
COC(=O)[C@@]1(Cc2ccc(OC)cc2)[C@H]2c3cc(C(=O)N4CCCC4)n(Cc4nc5ccccc5[nH]4)c3C[C@H]2CN1C(=O)c1ccccc1	1.13	0.572	0.417	1	1.82	2.11	1.14	4.38 (inactive)	1.65	-0.229
CCOC(=O)C1=CC[C@@H](c2ccccc2)N(S(=O)(=O)c2ccc(C)cc2)[C@H]1c1ccc(CC)cc1	0.114	-0.0251	-0.0056	0.421	1.4	0.863	1.06	-3.16 (inactive)	0.762	-0.0618
CCOc1cc(C(O)C2C=CC3C(=O)N(c4ccccc4)C(=O)C3N2Nc2ccc(C(C)C)cc2)ccc1O (stereo not given)	0.0696	0.201	-0.0254	0.707	1.52	1.36	1.31	0.698 (inactive)	1.17	-0.0237
CC(C)[Si](C#CCCCC#N)(O[C@H](c1ccccc1)c1cn(Cc2cccc(Cl)c2)nn1)C(C)C	-0.37	0.558	-0.104	0.689	0.799	-0.0808	0.603	-1.04 (inactive)	0.624	0.136
O=C(CS)NCCCCCNC(=O)[C@@H]1C[C@@H]2C(=O)NCC(=O)N2[C@@H]1c1ccc(O)cc1	-0.0188	0.654	-0.11	0.0152	-0.966	0.317	1.39	0.111 (inactive)	-0.155	-0.0003
COc1ccc(NN2C(C(O)c3ccc(N(C)C)cc3)C=CC3C(=O)N(C4CCCCC4)C(=O)C32)cc1 (stereo not given)	0.419	0.427	0.157	1.01	1.53	1.05	1.15	0.613 (inactive)	0.352	0.284
C[N+](C)(C)CCCC[C@@H]1NC(=O)[C@@H]2C[C@H](C(=O)NCCCCCCNC(=O)CS)[C@H](c3ccc(O)cc3)N2C1=O	0.973	-0.951	-0.193	0.0372	-1.41	0.801	1.47	-0.338 (inactive)	-0.622	0.235
C=CC[C@@]1(C(=O)N2CCCCC2)N=C(c2ccc(OCCCO)cc2)O[C@@H]1c1ccccc1N=[N+]=[N-]	0.292	-0.0912	-0.0198	0.555	1.55	1.4	1.23	-0.546 (inactive)	0.833	-0.0618
NC(=O)[C@@H]1[C@H]2C(=O)O[C@H](c3ccccc3)[C@H](c3ccccc3)N2[C@H](c2ccc(OCCO)cc2)[C@@]12C(=O)Nc1ccc(C#CC3=CCCCC3)cc12	-0.342	0.18	-0.125	1.18	1.23	1.11	1.16	1.15 (inactive)	0.447	-0.227
CCCC=C(CCC)[C@@H](NS(=O)(=O)c1ccc(Cl)cc1)c1ccc(C(=O)OC)cc1	-0.172	-0.114	-0.0841	0.484	0.41	-0.194	0.866	2.58 (inactive)	0.0699	-0.236
COc1ccc([Si](C)(C)[C@@H]2[C@@H](CC(=O)N3CCC[C@H]3CO)O[C@]3(C(=O)N(Cc4cccc(I)c4)c4ccccc43)[C@H]2C)cc1	0.07	1.29	-0.137	0.192	1.08	0.916	1.17	-1.06 (inactive)	0.453	-0.0994
CCOC(=O)C1=CC[C@H]2C(=O)N(c3ccccc3)C(=O)[C@@H]12	-0.368	0.606	0.05	1.07	1.61	1.37	1.32	-0.775 (inactive)	0.743	-0.0237
CN1C(=O)C2C=CC(C(O)c3ccccc3)N(N3CCCCC3)C2C1=O (stereo not given)	-0.239	0.876	0.054	1.02	1.42	1.62	1.02	-1.13 (inactive)	0.406	-0.0346
COc1ccc([Si](C)(C)[C@@H]2[C@@H](CCn3cc([C@H](O)c4ccccc4)nn3)O[C@]3(C(=O)N(Cc4cccc(N5CCC5=O)c4)c4ccccc43)[C@H]2C)cc1	-0.0168	-0.185	-0.116	0.232	-0.205	0.292	0.729	0.795 (inactive)	-0.162	-0.249
CN1CCC(CCCO)=CC1c1cccs1 (stereo not given)	-0.017	0.0383	-0.159	-0.959	-1.01	0.968	0.72	0.159 (inactive)	-0.142	-0.0491
COc1ccc(C(O)C2C=CC3C(=O)N(C)C(=O)C3N2NC(=O)OC(C)(C)C)c2ccccc12 (stereo not given)	0.152	-0.129	-0.0107	0.669	1.62	1.81	0.937	-1.35 (inactive)	1.37	0.0881
OCCCC1=CC(C2CC2)N(Cc2cccc(OC(F)(F)F)c2)CC1 (stereo not given)	-0.367	0.406	-0.208	-0.771	-0.464	-0.106	0.677	0.606 (inactive)	-0.658	-0.0373
CC(C)OC(=O)C=C1C[C@@H](c2cccc(Cl)c2)O[C@@H](c2cccc(Cl)c2)O1	0.614	0.31	0.0442	0.771	0.028	0.903	0.891	-0.582 (inactive)	0.186	-0.189
O=C1C2C=CC(C(O)c3ccc(F)cc3)N(Nc3ccc([N+](=O)[O-])cc3)C2C(=O)N1c1ccccc1 (stereo not given)	0.0759	-0.358	0.16	0.305	1.45	2	1.37	-0.132 (inactive)	1.02	0.0373
O=C1OCC=C[C@H]2OC34C=CCN(Cn5nnc6ccccc65)C(=O)[C@H]3N(CCCCCO)C(=O)[C@@H]4[C@@H]12 (stereo not given in full)	0.4	-0.629	-0.0069	-0.138	-0.637	2.53	1.16	-0.564 (inactive)	-0.779	-0.396
